# Experimental data taken from PubChem BioAssay AID1159580 (chemical genetic matrix, 2015).
# “And” between values parts separate entries of the source, which are not always exact repeats. Equal values may be shown once. In all, about 5,500 compounds went through this assay and about 2,000 (36%) were called active. Roughly 18% stayed inconclusive and do not appear here. Rule as the data show it: active = normalized growth mostly below about 0.91 (no sharp cut-off); inconclusive = no clear call, values can overlap the other calls; inactive = mostly above about 0.92. The list shows a part of the results.
# Experiment: chemical genetic growth profiling, strain panel (AID 1159580);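 also: tested at 20 µM; growth read once vehicle control cultures reached saturation at 30 °C; 1 = growth at the plate median or of vehicle wells; lower values mean less growth of the strain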
# Settings: S. cerevisiae deletion strains, growth OD
smiles,measurement,setting,value
CC[C@@H](C(=O)[C@@H](C)[C@@H](O)[C@H](C)[C@@H]1O[C@@H]([C@@H](CC)C(=O)O)CC[C@@H]1C)[C@H]1OC2(C=C[C@@H](O)[C@]3(CC[C@@](C)([C@H]4CC[C@](O)(CC)[C@H](C)O4)O3)O2)[C@H](C)C[C@@H]1C (some centres undefined),normalized growth,"locus YAL013W, strain DEP1, stronger effect = lower value",1.02 (inactive)
same,normalized growth,"locus YAL021C, strain ccr4, stronger effect = lower value",0.721 (active)
same,normalized growth,"locus YAL026C, strain drs2, stronger effect = lower value",0.14 (active)
same,normalized growth,"locus YAL030W, strain snc1, stronger effect = lower value",0.906 (active)
same,normalized growth,"locus YBL061C, strain skt5, stronger effect = lower value",0.846 (active)
same,normalized growth,"locus YBR009C, strain hhf1, stronger effect = lower value",0.833 (active)
same,normalized growth,"locus YBR021W, strain FUR4, stronger effect = lower value",0.753 (active)
same,normalized growth,"locus YBR023C, strain chs3, stronger effect = lower value",0.839 (active)
same,normalized growth,"locus YBR171W, strain sec66, stronger effect = lower value",0.887 (active)
same,normalized growth,"locus YBR229C, strain ROT2, stronger effect = lower value",0.932 (inactive)
same,normalized growth,"locus YBR231C, strain swc5, stronger effect = lower value",0.789 (active)
same,normalized growth,"locus YBR279W, strain paf1, stronger effect = lower value",0.94 (inactive)
same,normalized growth,"locus YCL011C, strain gbp2, stronger effect = lower value",0.867 (active)
same,normalized growth,"locus YCL016C, strain dcc1, stronger effect = lower value",0.85 (active)
same,normalized growth,"locus YCL029C, strain bik1, stronger effect = lower value",0.911 (inactive)
same,normalized growth,"locus YCL061C, strain MRC1, stronger effect = lower value",0.923 (inactive)
same,normalized growth,"locus YCL069W, strain vba3, stronger effect = lower value",0.892 (active)
same,normalized growth,"locus YCR088W, strain abp1, stronger effect = lower value",0.877 (active)
same,normalized growth,"locus YDL005C, strain med2, stronger effect = lower value",0.97 (inactive)
same,normalized growth,"locus YDL035C, strain GPR1, stronger effect = lower value",0.876 (inactive)
same,normalized growth,"locus YDL040C, strain nat1, stronger effect = lower value",0.944 (inactive)
same,normalized growth,"locus YDL074C, strain BRE1, stronger effect = lower value",0.963 (inactive)
same,normalized growth,"locus YDL101C, strain DUN1, stronger effect = lower value",0.943 (inactive)
same,normalized growth,"locus YDL134C, strain PPH21, stronger effect = lower value",0.871 (active)
same,normalized growth,"locus YDL185W, strain tfp1, stronger effect = lower value",0.988 (inactive)
same,normalized growth,"locus YDL192W, strain arf1, stronger effect = lower value",0.136 (active)
same,normalized growth,"locus YDR001C, strain nth1, stronger effect = lower value",0.929 (inactive)
same,normalized growth,"locus YDR069C, strain doa4, stronger effect = lower value",0.872 (active)
same,normalized growth,"locus YDR101C, strain arx1, stronger effect = lower value",0.891 (active)
same,normalized growth,"locus YDR137W, strain rgp1, stronger effect = lower value",0.974 (inactive)
same,normalized growth,"locus YDR159W, strain sac3, stronger effect = lower value",0.941 (inactive)
same,normalized growth,"locus YDR162C, strain NBP2, stronger effect = lower value",0.69 (active)
same,normalized growth,"locus YDR195W, strain ref2",1.01 (inactive)
same,normalized growth,"locus YDR297W, strain sur2, stronger effect = lower value",0.919 (active)
same,normalized growth,"locus YDR318W, strain mcm21, stronger effect = lower value",0.825 (active)
same,normalized growth,"locus YDR334W, strain swr1, stronger effect = lower value",0.98 (inactive)
same,normalized growth,"locus YDR335W, strain msn5, stronger effect = lower value",0.927 (inactive)
same,normalized growth,"locus YDR388W, stronger effect = lower value",0.668 (active)
same,normalized growth,"locus YDR392W, strain spt3, stronger effect = lower value",1.09 (inactive)
same,normalized growth,"locus YDR502C, strain sam2, stronger effect = lower value",0.847 (active)
same,normalized growth,"locus YEL003W, strain gim4, stronger effect = lower value",0.885 (active)
same,normalized growth,"locus YEL037C, strain rad23, stronger effect = lower value",0.901 (active)
same,normalized growth,"locus YEL061C, strain CIN8 (second series), stronger effect = lower value",0.948 (inactive)
same,normalized growth,"locus YEL061C, strain CIN8, stronger effect = lower value",0.982 (inactive)
same,normalized growth,"locus YER015W, strain faa2, stronger effect = lower value",0.979 (inactive)
same,normalized growth,"locus YER016W, strain bim1, stronger effect = lower value",0.95 (inactive)
same,normalized growth,"locus YER110C, stronger effect = lower value",1.01 (inactive)
same,normalized growth,"locus YER111C, strain swi4, stronger effect = lower value",0.96 (inactive)
same,normalized growth,"locus YER155C, strain BEM2 (second series), stronger effect = lower value",1.03 (inactive)
same,normalized growth,"locus YER155C, strain BEM2, stronger effect = lower value",1.03 (inactive)
same,normalized growth,"locus YER167W, strain BCK2, stronger effect = lower value",0.914 (inactive)
same,normalized growth,"locus YFR010W, strain ubp6, stronger effect = lower value",0.84 (active)
same,normalized growth,"locus YGL078C, strain dbp3, stronger effect = lower value",0.917 (active)
same,normalized growth,"locus YGL086W, strain mad1, stronger effect = lower value",0.863 (active)
same,normalized growth,"locus YGL167C, strain pmr1, stronger effect = lower value",0.744 (active)
same,normalized growth,"locus YGL173C, strain kem1, stronger effect = lower value",0.917 (inactive)
same,normalized growth,"locus YGL227W, strain vid30, stronger effect = lower value",0.943 (inactive)
same,normalized growth,"locus YGL240W, strain doc1, stronger effect = lower value",1 (inactive)
same,normalized growth,"locus YGL248W, strain PDE1, stronger effect = lower value",0.878 (active)
same,normalized growth,"locus YGL253W, strain hxk2, stronger effect = lower value",0.816 (active)
same,normalized growth,"locus YGR078C, strain PAC10, stronger effect = lower value",0.986 (inactive)
same,normalized growth,"locus YGR135W, strain pre9, stronger effect = lower value",0.932 (inactive)
same,normalized growth,"locus YGR252W, strain gcn5, stronger effect = lower value",0.923 (inactive)
same,normalized growth,"locus YHR013C, strain ard1, stronger effect = lower value",1.07 (inactive)
same,normalized growth,"locus YHR027C, strain rpn1, stronger effect = lower value",0.958 (inactive)
same,normalized growth,"locus YHR030C, strain SLT2, stronger effect = lower value",0.934 (inactive) and 0.145 (active)
same,normalized growth,"locus YHR079C, strain IRE1 (second series), stronger effect = lower value",0.837 (active)
same,normalized growth,"locus YHR079C, strain IRE1, stronger effect = lower value",0.164 (active)
same,normalized growth,"locus YHR094C, strain hxt1, stronger effect = lower value",0.877 (active)
same,normalized growth,"locus YHR129C, strain ARP1, stronger effect = lower value",0.932 (inactive)
same,normalized growth,"locus YHR142W, strain chs7, stronger effect = lower value",0.836 (active)
same,normalized growth,"locus YHR200W, strain rpn10, stronger effect = lower value",0.908 (active)
same,normalized growth,"locus YIL066C, strain RNR3, stronger effect = lower value",0.934 (inactive)
same,normalized growth,"locus YIL073C, strain SPO22, stronger effect = lower value",0.88 (inactive)
same,normalized growth,"locus YIL125W, strain kgd1, stronger effect = lower value",0.785 (active)
same,normalized growth,"locus YIR030C, strain dcg1, stronger effect = lower value",0.892 (active)
same,normalized growth,"locus YJL092W, strain hpr5, stronger effect = lower value",0.903 (active)
same,normalized growth,"locus YJL095W, strain BCK1 (second series), stronger effect = lower value",0.875 (active)
same,normalized growth,"locus YJL095W, strain BCK1, stronger effect = lower value",0.819 (inactive) and 0.137 (active)
same,normalized growth,"locus YJL115W, strain asf1, stronger effect = lower value",0.985 (inactive)
same,normalized growth,"locus YJL129C, strain trk1, stronger effect = lower value",0.707 (active)
same,normalized growth,"locus YJL134W, strain LCB3, stronger effect = lower value",0.949 (inactive)
same,normalized growth,"locus YJL154C, strain vps35, stronger effect = lower value",0.821 (active)
same,normalized growth,"locus YJL164C, strain tpk1, stronger effect = lower value",0.883 (active)
same,normalized growth,"locus YJL166W, strain qcr8, stronger effect = lower value",0.926 (inactive)
same,normalized growth,"locus YJL168C, strain set2, stronger effect = lower value",0.873 (active)
same,normalized growth,"locus YJL187C, strain SWE1 (second series), stronger effect = lower value",0.916 (inactive)
same,normalized growth,"locus YJL187C, strain SWE1, stronger effect = lower value",0.935 (inactive)
same,normalized growth,"locus YJR043C, strain POL32, stronger effect = lower value",0.968 (inactive)
